# Test results reported in PubChem BioAssay (EPA / NIEHS).
# Values joined by “and” are separate entries in the source; they are usually repeats but may differ in a detail not shown here. Equal values may be shown once. Inconclusive results are not listed. Active and inactive are the calls of the source. Rule for the calls: active = hit-call score of the fitted dose curve at least 0.9, where 1 is the maximum; inconclusive = response in the unintended direction; inactive = score below 0.9.
# Experiment: IUF_NPC1_cytotoxicity_72hr: Cytotoxicity Assessment at 72 hours in the Leibniz Research Institute for Environmental Medicine (IUF) Neural Progenitor Cell Proliferation Assay (NPC1) (AID 2284332);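 note: rising LDH signal means more cytotoxicity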
# Description: IUF_NPC1 is a cell-based, multiplexed assay that uses hNPC, a human primary neural progenitor cells, with measurements taken at 72 hours after chemical dosing in a 96-well plate. Human neural progenitor cells (hNPC) are generated from human fetal brain cortex at gestational week (GW) 16-19. Grown in suspension culture and under proliferative conditions (proliferation media and growth factors), these cells represent neural progenitor cell proliferation. In the NPC1 assay, hNPC's are exposed to the test compound for 72h. Cell proliferation is assessed as an increase in sphere area using automated phase contrast imaging and as incorporation of Bromodeoxyuridine (BrdU) during DNA synthesis using a luminescence-based cell proliferation ELISA. In parallel, the cell viability is assessed using an alamar blue viability assay and the cytotoxicity using a lactate dehydrogenase dependent membrane integrity assay.IUF_NPC1_cytotoxicity_72hr is one of 4 assay components measured from the IUF_NPC1 assay. It is designed to measure cytotoxicity at 72 hrs due to loss of membrane integrity. LDH measurements are performed from medium supernatants of each well and are based on the reduction of resazurin to resorufin measured as fluorescence signal (relative fluorescence unit) in a multiplate reader. Data from the IUF_NPC1_cytotoxicity_72hr component was analyzed at the endpoint IUF_NPC1_cytotoxicity_72hr in the positive analysis fitting direction relative to the dynamic range and baseline of activity. Using a type of viability reporter, gain-of-signal activity can be used to understand cytotoxicity effects.
# After the cell expansion period, the cells are cultured for up to four weeks in which they are passaged every week. Between one to three days after passaging, depending on the size chosen for passaging, spheres at a size of 0.3 mm are used in the assay. For the assessment of neural progenitor cell proliferation, the spheres are plated in poly-Hema coated 96-well U-bottom plates filled with proliferation medium containing growth factors (EGF and FGF). One 0.25 - 0.35 mm big sphere is plated in the middle of each well. Within 3 days NPCs proliferate and grow in size. Cultivation during the test method is performed at 37C and 5% CO2 at a pH of 7.2-7.6. As a positive control, spheres are cultivated in the absence of growth factors (EGF and FGF), which dramatically reduces proliferation. Exposure starts on the plating day (day 0) and is continued over three days, without chemical renewal, until the experiment is terminated. The assay is terminated by the assessment of cell viability, cytotoxicity, and proliferation by BrdU. All endpoints are generated from the same experimental run and from each well/sphere in the 96-well plate.
SMILES,outcome,AC50
CCOP(=S)(OCC)SCCSCC,inactive,–
CCOP(=O)(NC(C)C)Oc1ccc(SC)c(C)c1 (stereo not drawn),inactive,–
CN1COCN(Cc2cnc(Cl)s2)C1=N[N+](=O)[O-],inactive,–
S=C1NCCN1,inactive,–
CC1=NNC(=O)N(/N=C/c2cccnc2)C1,inactive,–
COP(=O)(OC)OC(Br)C(Cl)(Cl)Br (stereo not drawn),inactive,–
CC[C@H](C)[C@H]1O[C@]2(C=C[C@@H]1C)C[C@@H]1C[C@@H](C/C=C(\C)[C@@H](O[C@H]3C[C@H](OC)[C@@H](O[C@H]4C[C@H](OC)[C@@H](NC)[C@H](C)O4)[C@H](C)O3)[C@@H](C)/C=C/C=C3\CO[C@@H]4[C@H](O)C(C)=C[C@@H](C(=O)O1)[C@]34O)O2,–,18.5 µM (active) and 3.79 µM (active)
CCOC(=O)CC(SP(=O)(OC)OC)C(=O)OCC (stereo not drawn),inactive,–
CCOP(=S)(OCC)Oc1cc(C)nc(C(C)C)n1,inactive,–
CON=C(C(=O)OC)c1ccccc1CON=C(C)c1cccc(C(F)(F)F)c1,inactive,–
COP(=O)(NC(C)=O)SC (stereo not drawn),inactive,–
CN(C)[C@@H]1C(=O)C(C(N)=O)=C(O)[C@@]2(O)C(=O)C3=C(O)c4c(O)cccc4[C@@](C)(O)[C@H]3[C@H](O)[C@@H]12,inactive,–
O=[N+]([O-])c1cc(C(F)(F)F)c(Cl)c([N+](=O)[O-])c1Nc1ncc(C(F)(F)F)cc1Cl,–,21.9 µM (active)
CCOP(=S)(OCC)OC(Cl)C(Cl)(Cl)Cl (stereo not drawn),inactive,–
CCOP(=O)(OCC)Oc1cc(C)nc(C(C)C)n1,inactive,–
C[N+]1(C)CCCCC1,inactive,–
C=C(C)[C@H]1Cc2c(ccc3c2O[C@@H]2COc4cc(OC)c(OC)cc4[C@@H]2C3=O)O1,inactive,–
CSC1=N[C@@](C)(c2ccccc2)C(=O)N1Nc1ccccc1,inactive,–
CCCCSP(=O)(SCCCC)SCCCC,–,82.5 µM (active)
COP(=O)(OC)C(O)C(Cl)(Cl)Cl (stereo not drawn),inactive,–
CC(=NC#N)N(C)Cc1ccc(Cl)nc1,inactive,–
CCCSP(=O)(OCC)SCCC,inactive,–
CCOP(=S)(Oc1cnc(C(C)(C)C)nc1)OC(C)C (stereo not drawn),inactive,–
